# Compounds with a hit are over-represented: about 9% of the library has one in this group of screens.
# JMJD2A Tudor – blocks the human JMJD2A Tudor domain; O75164; AID 504339; 390,000 tested, 4.4% active; Potency, µM (titrated, usually from 114 µM), inactives show at the top dose activity change, negative = inhibition, most hits filed as inhibitors; AlphaScreen JMJD2A-Tudor / H3K4me3 peptide binding; note: % is set by controls: 0 for no effect and ±100 for the full control effect; nearly all actives have a fitted effect of over 50% in size
# G9a block – inhibitors of human histone lysine methyltransferase G9a; Q96KQ7; G9a H3K9 monomethylation, AlphaScreen, 2 h; Potency, µM (top dose mostly 102 µM), for the others: at the highest dose activity, negative = inhibition, most hits filed as inhibitors; 350,000 tested, 8.8% active; AID 504332; note: % is set by controls: 0 for no effect and ±100 for the full control effect; nearly all actives have a fitted effect of over 75% in size
#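 G9a (20 nM) preincubated 15 min RT with compounds, then 500 nM biotinylated H3K9 peptide and 20 uM SAM added; 2 h RT reaction. Monomethyl-H3K9 product detected by AlphaScreen with anti-H3K9me1 antibody, streptavidin donor and anti-rabbit IgG acceptor beads.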
# BAZ2B inh – BAZ2B (human) inhibition. 360,000 tested, 4.4% active. Q9UIF8. AlphaScreen BAZ2B-H3K14Ac peptide displacement. AID 504333. Potency, µM (top dose mostly 114 µM), without a hit: top-dose activity change, negative = inhibition, most hits filed as inhibitors; note: % is set by controls: 0 for no effect and ±100 for the full control effect; nearly all actives have a fitted effect of over 60% in size
#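 BAZ2B (50 nM) with biotin-H3(5-23)K14Ac peptide (50 nM) in PBS pH 7.4, 0.01% Tween-20, preformed 30 min, then compound 30 min at room temperature; top concentration 110uM. AlphaScreen streptavidin donor/nickel chelate acceptor beads (10 ug/mL final), 20 min dark, signal read.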
# HP1b binding inh – inhibitors of HP1-beta chromodomain binding to methylated histone tails | 390,000 tested, 0.56% active | Potency, µM (doses to about 114 µM), without a hit: at the top dose activity change, negative = inhibition, most hits filed as inhibitors | AID 540317 | AlphaScreen HP1-beta / biotin-H3K9me3 peptide binding | P83916; note: nearly all actives have a fitted effect of over 70% in size
#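 HP1-beta protein (50 nM final) preincubated 30 min at room temperature with biotinylated H3(1-18)K9me3 peptide (50 nM) in PBS pH 7.4, 0.01% Tween-20, then compound added for 30 min. AlphaScreen streptavidin donor/nickel chelate acceptor beads (10 ug/mL final), 30 min dark, luminescence read.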
# 12-LOX inh – blocks human arachidonate 12S-lipoxygenase; P18054; Potency, µM (doses to about 108 µM), without a hit: top-dose activity change, negative = inhibition, most hits filed as inhibitors; 580,000 tested, 1.1% active; purified 12hLO, xylenol orange hydroperoxide absorbance; note: % is set by controls: 0 for no effect and ±100 for the full control effect
#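 Purified human 12hLO at 150 nM in 25 mM Hepes, 0.01% Triton X-100, pH 7.0, preincubated 15 min at room temperature with compound. Reaction started with 40 uM arachidonic acid, 30 min at room temperature. Hydroperoxide measured by Fe-xylenol orange, 573/405 nm absorbance ratio.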
# PLK1 PBD block – PLK1 (human) polo-box domain binding inhibition; P53350; Plk1 PBD binding of FITC phosphopeptide, fluorescence polarization; Potency, µM, for inactives: max response, negative = inhibition, actives largely listed as inhibitors; 360,000 tested, 2.8% active; note: series mostly up to about 57 µM; % is set by controls: 0 for no effect and ±100 for the full control effect; nearly all actives have a fitted effect of over 65% in size
# Target sequence (P53350 whole entry, looked up, the tested form may be a part): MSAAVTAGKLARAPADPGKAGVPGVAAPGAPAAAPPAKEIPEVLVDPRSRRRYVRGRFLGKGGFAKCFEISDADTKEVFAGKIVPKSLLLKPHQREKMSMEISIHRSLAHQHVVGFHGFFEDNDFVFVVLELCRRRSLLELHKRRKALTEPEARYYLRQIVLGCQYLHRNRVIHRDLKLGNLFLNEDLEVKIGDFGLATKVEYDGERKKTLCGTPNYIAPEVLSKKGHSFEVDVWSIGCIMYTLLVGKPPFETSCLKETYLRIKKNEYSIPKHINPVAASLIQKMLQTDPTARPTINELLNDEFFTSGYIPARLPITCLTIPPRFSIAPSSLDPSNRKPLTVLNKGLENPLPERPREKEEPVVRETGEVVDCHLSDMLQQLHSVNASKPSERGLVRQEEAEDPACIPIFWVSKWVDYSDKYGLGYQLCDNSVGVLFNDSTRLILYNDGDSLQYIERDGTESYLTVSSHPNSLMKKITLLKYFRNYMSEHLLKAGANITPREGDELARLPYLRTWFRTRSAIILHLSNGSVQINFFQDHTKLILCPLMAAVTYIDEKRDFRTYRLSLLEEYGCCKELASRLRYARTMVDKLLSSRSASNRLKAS
# Active calls of the source: *; ? = inconclusive; . = not tested or not shown; ! = a repeat was not active; [ ] = another dose, or the depositor's remark. Calls come from the whole dose curve; as a rule, active = well fitted curve in the direction sought with a large enough effect; inconclusive = small, poorly fitted or top-dose-only effect, or another doubt; inactive = no such curve, though single readings can be large; an effect the other way counts as inactive or inconclusive. Potency is the fitted concentration of half-maximal effect.
SMILES,JMJD2A Tudor,G9a block,BAZ2B inh,HP1b binding inh,12-LOX inh,PLK1 PBD block
C=CCN(C1=NCCN1)c1c(Cl)cccc1Cl,.,6.4%[59 µM],.,.,.,.
CCOc1cccc(CNCCc2c(C)[nH]c3ccc(OC(F)(F)F)cc23)c1O,39.8µM*,10µM*,35.5µM*,?,39.8µM*,-1.5%
CCC1(CCO)C(=O)NC(=S)NC1=O,-6.2%,.,.,10.6%[57 µM],-25.0%,-11.5%
CCN(CC)Cc1c[nH]c2ccccc12,-29.6%,?,?,1.0%,?,-8.5%
O=C(c1ccc(F)cc1)N1CCC2(CC1)OCCO2,-11.2%,.,-5.6%,13.7%,7.6%,-13.8%
CCC(CC)NCc1c[nH]c2ccccc12,22.4µM*,14.1µM*,79.4µM*,-29.6%,-19.9%,?
C=CCn1c(C2CC2)n[nH]c1=S,?,44.7µM*,-23.8%,40.1%,?,-18.2%
CCOc1cc(/C=C2\C(=O)NC(=O)N(C)C2=O)cc([N+](=O)[O-])c1O,-2.4%,50.1µM*,-10.8%,31.4%,?,7.52µM*
Cc1c(Cc2ccccc2)c(=O)oc2cc(OCc3ccc(C(=O)O)cc3)ccc12,-26.8%,-25.8%,?,22.0%,-14.0%,21.2µM*
C=C(C)CSc1nnc([C@@H](N)Cc2c[nH]c3ccccc23)o1,-33.3%,.,-28.3%,40.7%,-6.1%,-6.5%
O=C(O)CNC(=O)c1c(O)c2ccccc2n(Cc2ccccc2)c1=O,.,.,.,.,-10.6%[57.4 µM],.
COc1c(C=C2C(=O)NC(=O)NC2=O)c(CCN(C)C(=O)c2ccccc2)cc2c1OCO2,-15.6%,.,-2.8%,24.4%,?,26.7µM*
CCCCn1c(O)c(C(CC)=Nc2ccc(OCC)cc2)c(=O)[nH]c1=O,-9.2%,1.5%[2.33 µM],4.7%,13.9%,-14.2%,-5.8%
O=[N+]([O-])c1cccc(O)c1,-9.7%,-18.5%[0.501 µM],-2.5%,9.2%,11.4%,-8.0%
Cn1c(O)c(/C=N/c2ncccn2)c(=O)n(C)c1=O,-11.1%,-36.6%[59 µM],-7.0%,45.4%,?,1.8%
O=[N+]([O-])c1c(Cl)c(Cl)c(Cl)c(Cl)c1Cl,-33.2%,.,.,-15.7%[57 µM],-16.8%,-19.4%
Oc1cc2c(cc1O)[C@H]1c3ccccc3CN[C@H]1CC2,.,1.41µM*,.,.,11.2µM*!,.
S=c1[nH]nc(-c2ccc3ccccc3n2)n1-c1ccc2c(c1)OCCO2,44.7µM*,.,?,8.4%,0.0%,-21.2%
COc1ccc(CCNCc2cccc(C(F)(F)F)c2)cc1OC,44.7µM*,11.2µM*,50.1µM*,-7.3%,-25.2%,-7.5%
COc1cc(/C=C(/C)[N+](=O)[O-])ccc1OCc1ccccc1Cl,-27.8%,10µM*,?,-0.6%,.,2.38µM*
CCOC(=O)C(O)(c1ccc(N(CC)S(=O)(=O)c2ccccc2)cc1)C(F)(F)F (stereo unspecified),-2.6%,7.5%,-3.2%,18.1%,4.2%,-1.8%
Cn1cccc1/C=C1\C(=O)NC(=O)N(Cc2ccccc2Cl)C1=O,?,44.7µM*,.,3.4%,?,?
CNC(=O)Oc1ccccc1OC(C)C,-10.3%,.,.,52.5%,0.9%,-17.4%
CCN(CC)CCNC(=O)c1c(O)c2ccccc2n(Cc2ccccc2)c1=O,79.4µM*,?,-37.0%,-7.7%,-5.2%,-8.9%
CC(=O)Nc1ccc2c(c1)CC1(C(=O)N(C)C(=O)N(C)C1=O)C1CCCN21 (stereo unspecified),-7.2%,35.5µM*,-5.9%,60.7%,27.0%,-10.0%
SMILES,JMJD2A Tudor,G9a block,BAZ2B inh,HP1b binding inh,12-LOX inh,PLK1 PBD block
O=C(c1c[nH]cc1-c1ccccc1)c1cccc2ccccc12,-11.8%,25.1µM*,25.1µM*,?,34.1%,-9.5%
Cn1cccc1/C=C1\C(=O)NC(=O)N(CCC2=CCCCC2)C1=O,-18.2%,-5.9%[59 µM],-9.4%,-10.6%,-27.7%,-12.3%
Cc1ncc2c(n1)C[C@@H]1CC[C@H]2N1C(=O)c1cccnc1,.,.,.,.,15.1%,.
C[CH2][Hg][S]c1ccccc1C(=O)O,17.8µM*,?,.,?,5.62µM*,2.67µM*
COC(=O)[C@@H]1N=C(c2ccc(OC)cc2)O[C@]12C(=O)N(Cc1ccc(OC)cc1)c1ccccc12,.,.,.,.,?,-18.4%
COc1ccc2ccccc2c1CNCCc1ccccc1,-14.3%,.,7.5%,31.0%,?,2.7%
CCOc1ccc2nc(N=Nc3c(O)[nH]c(=S)[nH]c3=O)sc2c1,?,35.5µM*,22.4µM*,?,-15.6%,-27.6%
CC(=O)OCC[N+](C)(C)C,1.4%,15.6%[59 µM],5.2%,34.1%,?,-0.8%
COc1ccc2c3c1OC1C(O)C=CC4C(C2)[N+](C)(C)CCC341 (stereo unspecified),15.8µM*,7.94µM*,22.4µM*,?,44.7µM*,?
CN1C(=O)C(=Cc2cccnc2)C(=O)N(C)C1=O,-8.3%,.,-4.8%,13.1%,?,16.8µM*
COc1ccc(-n2c(C)nc3ccccc3c2=O)c([N+](=O)[O-])c1,-18.3%,-2.4%,-17.6%,-2.3%,44.8%,-8.0%
Oc1cc2c(cc1O)[C@H]1c3ccccc3CN[C@@H]1CC2,.,2.51µM*,?,.,.,.
CC(=NCc1ccco1)c1c(O)n(-c2ccccc2C)c(=O)[nH]c1=O,-13.0%,.,-5.5%,14.1%,?,-10.7%
C[C@@H]1CN([C@@H](C)CO)C(=O)CCCn2cc(nn2)CO[C@H]1CN(C)C(=O)Oc1cccc2ccccc12,.,.,.,.,2.2%,-23.7%
O=C1NC(=O)[C@]2(Cc3ccccc3N3CCN(c4ccccc4)CC32)C(=O)N1c1ccccc1 (stereo partly specified),?,3.16µM*,-30.5%,13.9%,?,-18.9%
CC(C)C1(C)N=C(c2nc3ccccc3cc2C(=O)O)NC1=O (stereo unspecified),-21.4%,7.8%[2.33 µM],-36.2%,30.0%,?,-1.8%
Cc1o[nH]c(=O)c1C[C@@H](N)C(=O)O,?,.,.,12.3%,242.7%,.
CCOC(=O)c1c(C)n(Cc2ccccc2)c2ccc(O)cc12,?,31.6µM*,?,1.4%,?,-12.3%
CCN1C(=O)/C(=C/c2ccc(N(CC)CC)cc2OC)C(=O)NC1=S,-23.7%,35.5µM*,?,6.9%,-15.6%,1.06µM*
CNC(=O)Oc1ccc2ncccc2c1,7.6%,44.7µM*,-1.8%,46.5%,-6.6%,-28.2%
c1cc(CCN2CCCC2)ccn1,-16.4%,.,?,44.8%,-8.0%,-11.3%
Cc1cc(C)cc(-n2c(C)cc(/C=C3\C(=O)NC(=O)N(C)C3=O)c2C)c1,0.4%[57.1 µM],0.1%[59 µM],0.6%,29.9%,-4.5%,?
